Activity calls are given as the source filed them. The calls were made as follows: active = hit-call score of the fitted dose curve at least 0.9, where 1 is the maximum; inactive = score below 0.9.
Read-out: not listed separately
Assay: BSK_LPS_SRB: Viability Assessment in the BioMAP Diversity Plus: LPS Assay (AID 2283079);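 also: total protein by sulforhodamine B absorbance as a cytotoxicity measure; measured one day after compound addition; fitted in both directions against DMSO so loss or gain of signal counts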
Conditions: primary human HUVEC with PBMC
In short: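 HUVEC + PBMC co-culture, LPS-stimulated; compound 24 h. 10% TCA fix, 0.1% SRB stain, A560. Bidirectional fit vs DMSO.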
For `CCCCCCc1ccc(O)cc1O`, the AC50 was 28.5 µM (active).
With `COc1ccc2sc(C(=O)Nc3nnn[nH]3)c(OC(C)C)c2c1` the AC50 was 9.83 µM (active).
In the case of `CN(C)c1ccc(N=NS(=O)(=O)O)cc1`, the outcome is reported as “inactive”.
In the case of `Nc1nc2ncc(CNc3ccc(C(=O)N[C@@H](CCC(=O)O)C(=O)O)cc3)nc2c(=O)[nH]1`, the outcome is reported as “inactive”.
In the case of `CCn1nc(Cc2ccccc2)cc1C1CCN(C[C@H]2C[C@H](N(C)[C@@H](C(=O)O)C(C)C)C[C@@H]2c2cccc(F)c2)CC1`, the outcome is reported as “inactive”.
In the case of `Cc1ccc(C)c(O)c1`, the outcome is reported as “inactive”.
With `C=CC(=C)CCC=C(C)C` the outcome was “inactive”.
In the case of `O=C1OC(=O)C2C3C=CC(C3)C12` (centres undefined), the outcome is reported as “inactive”.
With `CCOC(=O)COc1ccc2c(c1)CC(NCC(O)c1cccc(Cl)c1)CC2` (centres undefined) the AC50 was 28.4 µM (active).
With `CCOCCOCCOCCO` the outcome was “inactive”.
In the case of `CCCC(=O)OCC`, the outcome is reported as “inactive”.
In the case of `O=C(O)c1cc(N=Nc2ccc(S(=O)(=O)Nc3ccccn3)cc2)ccc1O`, the outcome is reported as “inactive”.
In the case of `O=C(NS(=O)(=O)/C=C/c1ccccc1)c1ccc(F)cc1Cl`, the outcome is reported as “inactive”.
In the case of `C[C@](N)(Cc1ccc(O)c(O)c1)C(=O)O`, the outcome is reported as “inactive”.
For `CCCCC(CC)COC(=O)CCCCCCCCC(=O)OCC(CC)CCCC` (centres undefined), the outcome was “inactive”.
With `CCCCCCCCCCCCc1ccccc1` the outcome was “inactive”.
In the case of `O=P(OC(CCl)CCl)(OC(CCl)CCl)OC(CCl)CCl`, the outcome is reported as “inactive”.
With `CNS(=O)(=O)c1cc(C(=O)N2CCC(CCN3C4CCC3CC(n3c(C)nc5ccccc53)C4)(c3cccc(F)c3)CC2)c(Cl)cc1F` (centres undefined) the AC50 was 17.4 µM (active).
For `Oc1ccc2c(c1)-c1ccccc1C2`, the AC50 was 20 µM (active).
In the case of `CC(C)CCCCCCOC(=O)c1ccc(C(=O)OCCCCCCC(C)C)c(C(=O)OCCCCCCC(C)C)c1`, the outcome is reported as “inactive”.
In the case of `O=C(O)CCN(C1(C(=O)NO)CCCC1)S(=O)(=O)c1ccc(Oc2ccc(F)cc2)cc1`, the outcome is reported as “inactive”.
For `COc1cccc(-c2ccc(/C=C\CN3CCCCCC3)cc2Cl)c1`, the AC50 was 26.8 µM (active).
With `O=C(OC[C@H]1O[C@@H](OC(=O)c2cc(O)c(O)c(OC(=O)c3cc(O)c(O)c(O)c3)c2)[C@H](OC(=O)c2cc(O)c(O)c(OC(=O)c3cc(O)c(O)c(O)c3)c2)[C@@H](OC(=O)c2cc(O)c(O)c(OC(=O)c3cc(O)c(O)c(O)c3)c2)[C@@H]1OC(=O)c1cc(O)c(O)c(OC(=O)c2cc(O)c(O)c(O)c2)c1)c1cc(O)c(O)c(OC(=O)c2cc(O)c(O)c(O)c2)c1` the AC50 was 10 µM (active).
For `Clc1nc(Cl)c(Cl)c(Cl)c1Cl`, the outcome was “inactive”.
For `COc1ccc(/C=C/S(=O)(=O)NC(=O)c2ccc(C)cc2Cl)cc1`, the outcome was “inactive”.
In the case of `COC(=O)CC(=O)OC`, the outcome is reported as “inactive”.
In the case of `O=c1[nH]c2ccc(S(=O)CCN3CCC(Cc4ccc(F)cc4)CC3)cc2o1` (centres undefined), the outcome is reported as “inactive”.
In the case of `CC[C@H](C)C(=O)O[C@H]1C[C@@H](C)C=C2C=C[C@H](C)[C@H](CC[C@@H]3C[C@@H](O)CC(=O)O3)[C@H]21`, the AC50 is reported as 3.95 µM (active).
With `Cc1c(-c2cccnc2)c2ccccc2n1CCCCC(=O)O` the outcome was “inactive”.

Read-out: Interleukin-1 alpha (IL1a), IL1A (gene 3552)
Assay: BSK_LPS_IL1a: BioMAP Diversity Plus: LPS Assay for Interleukin-1 alpha (IL1a) Biomarker Activity (AID 2283080)
Conditions: primary human HUVEC with PBMC; actives raise or lower the signal
In short: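 HUVEC/PBMC co-culture, LPS system; 24 h after dosing; IL-1a by ELISA; gain or loss of signal fitted bidirectionally vs DMSO baseline.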
For `CCCCCCc1ccc(O)cc1O`, the AC50 was 26.6 µM (active).
For `COc1ccc2sc(C(=O)Nc3nnn[nH]3)c(OC(C)C)c2c1`, the AC50 was 13.2 µM (active).
For `CN(C)c1ccc(N=NS(=O)(=O)O)cc1`, the outcome was “inactive”.
With `Nc1nc2ncc(CNc3ccc(C(=O)N[C@@H](CCC(=O)O)C(=O)O)cc3)nc2c(=O)[nH]1` the outcome was “inactive”.
For `CCn1nc(Cc2ccccc2)cc1C1CCN(C[C@H]2C[C@H](N(C)[C@@H](C(=O)O)C(C)C)C[C@@H]2c2cccc(F)c2)CC1`, the outcome was “inactive”.
With `Cc1ccc(C)c(O)c1` the outcome was “inactive”.
For `C=CC(=C)CCC=C(C)C`, the outcome was “inactive”.
With `O=C1OC(=O)C2C3C=CC(C3)C12` (centres undefined) the outcome was “inactive”.
In the case of `CCCC(=O)OCC`, the outcome is reported as “inactive”.
With `O=C(O)c1cc(N=Nc2ccc(S(=O)(=O)Nc3ccccn3)cc2)ccc1O` the outcome was “inactive”.
In the case of `C[C@](N)(Cc1ccc(O)c(O)c1)C(=O)O`, the outcome is reported as “inactive”.
For `CCCCC(CC)COC(=O)CCCCCCCCC(=O)OCC(CC)CCCC` (centres undefined), the outcome was “inactive”.
For `CCCCCCCCCCCCc1ccccc1`, the outcome was “inactive”.
With `O=P(OC(CCl)CCl)(OC(CCl)CCl)OC(CCl)CCl` the outcome was “inactive”.
In the case of `CC(C)CCCCCCOC(=O)c1ccc(C(=O)OCCCCCCC(C)C)c(C(=O)OCCCCCCC(C)C)c1`, the outcome is reported as “inactive”.
In the case of `O=C(OC[C@H]1O[C@@H](OC(=O)c2cc(O)c(O)c(OC(=O)c3cc(O)c(O)c(O)c3)c2)[C@H](OC(=O)c2cc(O)c(O)c(OC(=O)c3cc(O)c(O)c(O)c3)c2)[C@@H](OC(=O)c2cc(O)c(O)c(OC(=O)c3cc(O)c(O)c(O)c3)c2)[C@@H]1OC(=O)c1cc(O)c(O)c(OC(=O)c2cc(O)c(O)c(O)c2)c1)c1cc(O)c(O)c(OC(=O)c2cc(O)c(O)c(O)c2)c1`, the outcome is reported as “inactive”.
In the case of `COC(=O)CC(=O)OC`, the outcome is reported as “inactive”.
In the case of `O=c1[nH]c2ccc(S(=O)CCN3CCC(Cc4ccc(F)cc4)CC3)cc2o1` (centres undefined), the outcome is reported as “inactive”.
In the case of `CC[C@H](C)C(=O)O[C@H]1C[C@@H](C)C=C2C=C[C@H](C)[C@H](CC[C@@H]3C[C@@H](O)CC(=O)O3)[C@H]21`, the AC50 is reported as 3.95 µM (active).
With `Cc1c(-c2cccnc2)c2ccccc2n1CCCCC(=O)O` the outcome was “inactive”.

— PubChem BioAssay (EPA / NIEHS)
